High-throughput results from PubChem.
Hits are enriched below; roughly 11% of the tested compounds scored in any of these assays.
PNC assembly inh: inhibitors of perinucleolar compartment assembly; 140,000 compounds, 3.1% hits; activity change (PNC), negative = inhibition, % at 10 µM; AID 2417; PC3M PTB-GFP, PNC prevalence imaging, 16 h; hits give low values;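 active = readout at or below -70, meaning at least 70% loss of cells showing the perinucleolar compartment, a nuclear body marking cancer cells; inconclusive = readout between -30 and a set limit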;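 note: plate controls were DMSO wells for no effect and camptothecin positive control wells for full effect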
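Read-out is percentage of cells bearing a perinucleolar compartment, from automated 20x imaging of fixed, Hoechst-stained PC3M PTB-GFP cells. Cells were seeded 4 h, then exposed 16 h to compound (23 nl of library stock) in duplicate plates.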
IMPase Li cell: IMPase inhibition in cells with lithium potentiation; CHO-M1 cells, IP1 TR-FRET (IP-One), carbachol + lithium; Potency, µM (series often up to 59.4 µM), without a hit: at the top dose activity, negative = IMPase inhibition, actives largely listed as inhibitors; 210,000 compounds, 0.35% hits; AID 1457;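 note: IP1 builds up when IMPase is blocked and the TR-FRET signal falls; potency is the fitted concentration of half-maximal effect; plate controls were basal vehicle for no effect and high inhibitor control for full effect; nearly all actives have a fitted effect of over 50% in size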
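Concentration–response in CHO-M1 cells, lithium-potentiated; 30 min at 37C. IP1 detected by competitive TR-FRET after 10 min lysis at RT. Hill-fitted AC50.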
IMPase cell inh: IMPase inhibition in cells | CHO-M1 cells, IP1 accumulation, HTRF TR-FRET ratio | inhibition (IP1 accumulation), % at 46.1 µM | 120,000 tested, under 10 active; active = well fitted curve in the direction sought with a large enough effect in the signal ratio, not every such curve was filed as active; inconclusive = small, poorly fitted or top-dose-only effect, or a change in a side signal; inactive = no such curve, though single readings can be large or run the other way; the % refers to the signal ratio;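 note: cells stimulated with carbachol in lithium chloride buffer; plate controls were DMSO basal wells for no effect and reference inhibitor wells for full effect; higher means more IMPase inhibition seen as more IP1 and lower FRET ratio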
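Carbachol-driven Gq signalling in CHO-M1 cells (2000/well) generates IP1. Compounds that block IMPase raise IP1 and so reduce the FRET signal from Eu-anti-IP1 and d2-IP1 after a 10 min room-temperature lysis.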
NPSR antag: antagonists of human neuropeptide S receptor cAMP signaling. Q6W5P4. CHO-NPSR cells, cAMP TR-FRET, antagonist mode. Potency, µM (series often up to 38.3 µM), for the others: at the highest dose activity change, negative = inhibition, hits mostly inhibitors. 220,000 compounds, 1% hits. AID 1461; note: potency is the fitted concentration of half-maximal effect; nearly all actives have a fitted effect of over 50% in size
HPGD block: HPGD (human) dehydrogenase inhibition | P15428 | purified HPGD, NADH fluorescence kinetic, PGE2 substrate | Potency, µM, for inactives: top-dose activity change, negative = inhibition, actives largely listed as inhibitors | 150,000 compounds, 4.3% hits; active = well fitted inhibition curve with a large enough effect, not every such curve was filed as active; inconclusive = small, poorly fitted or top-dose-only effect, or another doubt; inactive = no such curve, though single readings can be large or run the other way; note: potency is the fitted concentration of half-maximal effect
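20 nM HPGD preincubated 15 min at room temperature with compound in 50 mM Tris-HCl pH 8, 0.01% Tween 20. Started with 1 mM NAD+ and 30 uM prostaglandin E2; NADH fluorescence (360/450 nm) read 5 times over 30-s intervals, last minus first.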
ALDH1A1 block: blocks purified human ALDH1A1 activity. Potency, µM (series often up to 75.3 µM), for inactives: at the highest dose activity, negative = inhibition, hits mostly inhibitors. AID 1030. 220,000 compounds, 7.3% hits. Purified ALDH1A1, NADH fluorescence, propionaldehyde substrate; active = well fitted inhibition curve with a large enough effect, not every such curve was filed as active; inconclusive = small, poorly fitted or top-dose-only effect, or another doubt; inactive = no such curve, though single readings can be large or run the other way;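 note: potency is the fitted concentration of half-maximal effect; plate controls were no enzyme wells and a reference inhibitor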
Target sequence (P00352 whole entry, looked up): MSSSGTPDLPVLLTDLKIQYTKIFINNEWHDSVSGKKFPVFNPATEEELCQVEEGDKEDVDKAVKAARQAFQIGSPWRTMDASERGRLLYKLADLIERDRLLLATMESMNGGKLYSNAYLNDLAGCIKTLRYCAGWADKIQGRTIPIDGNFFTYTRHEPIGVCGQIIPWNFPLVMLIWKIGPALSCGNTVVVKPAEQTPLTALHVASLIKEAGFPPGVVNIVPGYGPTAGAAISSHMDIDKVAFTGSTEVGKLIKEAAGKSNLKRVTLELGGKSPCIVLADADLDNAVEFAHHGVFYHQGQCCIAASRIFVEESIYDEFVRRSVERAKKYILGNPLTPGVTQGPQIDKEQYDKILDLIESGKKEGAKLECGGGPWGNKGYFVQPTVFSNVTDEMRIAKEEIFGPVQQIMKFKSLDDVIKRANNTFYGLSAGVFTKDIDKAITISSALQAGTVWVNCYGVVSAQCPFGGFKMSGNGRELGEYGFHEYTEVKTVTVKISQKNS
Active calls of the source: *; ? = inconclusive; . = no result given; [ ] = dose if it differs, or a comment. Unless noted, calls come from the whole dose curve; as a rule, active = well fitted curve in the direction sought with a large enough effect; inconclusive = small, poorly fitted or top-dose-only effect, or another doubt; inactive = no such curve, though single readings can be large; an effect the other way counts as inactive or inconclusive. Unless noted, % is set by controls: 0 for no effect and ±100 for the full control effect.

SMILES	PNC assembly inh	IMPase Li cell	IMPase cell inh	NPSR antag	HPGD block	ALDH1A1 block
CN(CC(=O)O)S(=O)(=O)c1ccc2[nH]c(=O)c(=O)[nH]c2c1	.	.	.	12%	.	.
CC(C)c1ccc(CNc2cc(N3CCCC3)ccc2[N+](=O)[O-])cc1	-2	-7%[38.3 µM]	3	-20%[46.1 µM]	-25%	-2%
Cc1cc(C)c(C(N)=O)c(Nc2cccc(Cl)c2)n1	-100*	-4%	-7	16%[46.1 µM]	-20%	0%
Cc1cccc(N2CCN(C(=O)C3CCN(S(=O)(=O)N4CCOCC4)CC3)CC2)c1C	.	5%	.	3%	.	?
CCOC(=O)c1sc2nc3c(SCCC#N)cc(C(=O)c4cc(F)ccc4O)cn3c(=O)c2c1C	-14	-1%	.	-15%	-11%	-12%
Cc1ccc(C(=O)Nc2ncc3c(n2)CC(c2ccco2)CC3=O)cc1 (configuration not stated)	5	1%[38.3 µM]	-4	1%[46.1 µM]	-6%	?
c1cncc(-c2nc(NCCCn3ccnc3)c3ccccc3n2)c1	.	15%	.	3%	.	6%
CC1=NN(c2cccc(C(=O)O)c2)C(=O)/C1=C\C=C/c1ccccc1	.	27%	.	7.9µM*	.	?
CCCOc1ccc(-c2nnc(N)s2)cc1	?	22%[38.3 µM]	4	-4%[46.1 µM]	-11%	-1%
Cc1ccc(C(=O)N/N=C\c2cccn2C)cn1	-26	-3%[38.3 µM]	?	-19%[46.1 µM]	14µM*	-4%
CC(C)CC(=O)/C(=C\c1ccc(Cl)cc1Cl)n1cncn1	72	3%	.	-6%	?	22µM*
CN(C)S(=O)(=O)c1ccc(-c2csc(N/N=C/c3ccc(O)cc3)n2)cc1	.	.	.	13µM*	.	.
CCCn1c(N2CCN(CC(=O)c3c[nH]c4ccccc34)CC2)nc2c1c(=O)[nH]c(=O)n2C	7	2%[38.3 µM]	2	-7%[46.1 µM]	-17%	13µM*
CC(=O)n1cc([C@@H]2C=C(C(=O)N3CCN(Cc4ccccc4)CC3)O[C@H](OCc3ccc(CO)cc3)C2)c2ccccc21	.	10%	.	?	.	16µM*
COc1ccc(CC(=O)N2CCN=C2SC)cc1OC	.	6%	.	12%	.	7%
COc1ccc2cnn(-c3ccc(C)cc3)c(=O)c2c1OC	-18	-29%[38.3 µM]	-4	-5%[46.1 µM]	25µM*	?
O=C(N/N=C/c1sc(N2CCCCC2)nc1-c1cccs1)C1CC1	.	25%	.	-44%	.	22µM*
Cc1ccc(-c2cccc(C3CC=CC4C3C(=O)N(Cc3ccccc3)C4c3ccc4ccccc4c3)c2)cc1 (configuration not stated)	.	.	.	-14%	.	.
Cc1cc(C)nc(NC(=O)CSc2ccccn2)n1	-11	9%	?	-4%[46.1 µM]	2%	10µM*
CCOc1ccc(NC(=O)CSc2nnc(-c3ccccn3)n2N)cc1	?	5%[38.3 µM]	-2	-14%[46.1 µM]	-15%	11µM*
COc1ccc(CNC(=S)Nc2ccc(OC)cc2)cc1	-2	3%	.	-2%	-17%	?
COc1ccccc1NC(=O)c1ccccc1NC(=O)c1cc(Cl)ccc1NC(=O)c1ccco1	?	?	2	-21%[46.1 µM]	?	206%
COc1cc(C(=S)N(C)C)ccc1O	9	20%[38.3 µM]	-11	0%[46.1 µM]	18µM*	10µM*
CCOc1cc([N+](=O)[O-])cc(/C=C2/NC(=O)N(Cc3ccccc3F)C2=O)c1O	.	6%	.	?	.	2.2µM*
COc1ccc(C2=NOC(CNC(N)=S)C2)cc1 (configuration not stated)	.	-2%	.	5%	.	-10%
Cc1oc(-c2cc3c(cc2Cl)OCO3)nc1CN1CCCC(C(=O)N2CCOCC2)C1 (configuration not stated)	.	4%	.	12%	.	1µM*
Cc1ccc(NC(=O)CSCC(=O)Nc2ncc3c(n2)CC(c2ccco2)CC3=O)cc1 (configuration not stated)	-85*	5%[38.3 µM]	2	-8%[46.1 µM]	2%	4µM*
CCCOc1ccccc1N1C(=O)CC(N(O)c2ccccc2)C1=O (configuration not stated)	.	2%	.	-7%	.	-3%
